Laboratory results from PubChem BioAssay (NCI).
About 79,000 compounds went through this panel and 15% of them were active in at least one assay; those are over-represented in the sample as a whole. Unmarked numbers belong to inactive results. Rule as the data show it: active = growth inhibition above about 70%; inactive = the rest.

Experiment: NCI Yeast Anticancer Drug Screen. Data for the bub3 strain (AID 167)
Settings: S. cerevisiae bub3 mutant strain, at 50.0 µM, stronger effect = higher value
Description: Growth inhibition of yeast strains with defined genetic alterations is measured as a screen for potential anti-cancer activity. Selected strains with alterations in DNA damage repair or cell cycle control were exposed to compounds and growth inhibition was measured relative to vehicle treated controls. The strain used in this assay is bub3

Row | SMILES | growth inhibition [%]
1 | CC(C)(C)/C=N/Nc1ccc([N+](=O)[O-])cc1[N+](=O)[O-] | 11.7
2 | CCCC(CNC(C)=O)(c1ccccc1)C1CCCCC1 (stereo not given) | 11.2
3 | COC1OC(COS(=O)(=O)c2ccc(C)cc2)C2OC(C)(C)OC2C1OS(=O)(=O)c1ccc(C)cc1 (stereo not given) | 3.85
4 | [Cl][Pd][Cl].[NH-]CC1(C[NH-])CCCCC1 | 7.7
5 | CC1CCC(C(C)(C)c2ccccc2)C(=O)C1 (stereo not given) | -19
6 | Cc1cccc(C)c1N1C(=O)C(=O)C(c2nc3ccccc3s2)C(=Nc2cccc3c(=O)[nH][nH]c(=O)c23)C1=O (stereo not given) | 0.95
7 | COc1ccc2ccc3c(OC(C)=O)ccc(CCN(C)C(C)=O)c3c2c1OC(C)=O | 2.25
8 | Cc1n(C)nn[n+]1C | 7.9
9 | O=C(Nc1ccccc1C(=O)N/N=C/c1ccccc1Cl)c1ccccc1Cl | 0.25
10 | O=[N+]([O-])c1ccc(C2ON=C(c3ccccc3)N2C23CC4CC(CC(C4)C2)C3)cc1 (stereo not given) | -6.5
11 | Cc1nc(C)c(C(=O)NNC(=O)C[n+]2ccccc2)cc1C(=O)NNC(=O)C[n+]1ccccc1 | -12.4
12 | C=C(C)CS(=O)(=O)O | 3.35
13 | COc1cccc(NC(=O)N/C(=C/c2ccc(N(CCC#N)CCC#N)cc2)NC(=O)c2cc([N+](=O)[O-])ccc2Cl)c1 | -6.8
14 | CC(=O)OCc1cn(S(=O)(=O)c2ccc(C)cc2)cn1 | 11.6
15 | Cc1ncc2c(n1)CCC1=C2OS(=O)(=O)CC1N(C)C (stereo not given) | -10.1
16 | C=C1C(=O)O[C@@H]2[C@H]3[C@H](C)C(=O)C=C[C@]3(C)CC[C@@H]12 | 8.95
17 | Cc1ccc(S(=O)(=O)CC(O)(C(C)C)C(C)C)cc1 | 16.6
18 | N#Cc1ccc(CCc2ccccc2)cc1 | 2.95
19 | O=C(O)c1ccc(Br)cc1C(=O)O | 4.65
20 | C=C(c1nc2ccc(Cl)cc2[nH]c1=O)C(O)c1ccc(C(O)C(=O)c2nc3ccc(Cl)cc3[nH]c2=O)cc1 (stereo not given) | -1.4

Row | SMILES | growth inhibition [%]
21 | C/C(=N/NC(N)=O)C1=CCCCC1 | 0.7
22 | NC1CC(=O)c2sccc21 (stereo not given) | 17.8
23 | CC1=COC(=O)c2ccccc2N1 | 6.05
24 | CC(=O)N1CC=CCC1 | -1.55
25 | O=C1CSC(c2ccccn2)N1CCN1C(=O)CSC1c1ccccn1 (stereo not given) | -8.05
26 | CC1OC(OC2C(OC(=O)[C@]34CCC(C)(C)C[C@H]3C3=CC[C@@H]5[C@@]6(C)CC[C@H](OC7OC(CO)C(O)C(O)C7OC7OC(CO)C(O)C(O)C7O)C(C)(C)[C@@H]6CC[C@@]5(C)[C@]3(C)CC4)OCC(O)C2O)C(O)C(O)C1OC1OCC(O)C(O)C1O (stereo not given in full) | -32.8
27 | CCN(c1ccccc1)S(=O)(=O)c1ccc(Oc2ccccc2)c(N)c1 | 36.5
28 | COc1ccc(/C=C2\CCCC(C(NO)c3ccc(OC)cc3)C2=NO)cc1 (stereo not given) | 22.8
29 | C=CCC12CC(O)C(O)CC1(OC)OC(c1cc(OC)c(OC)c(OC)c1)C2C (stereo not given) | 4.35
30 | CC1=C(C(=O)OC2CC3CCC2(C)C3(C)C)C2Nc3ccccc3N(C)C2O1 (stereo not given) | -8.4
31 | c1ccc(-c2cnc(-c3ccccc3)cn2)cc1 | 6.75
32 | CCOc1c(N=Nc2ccc(OC)cc2)c(C)nn1C(N)=S | 9.75
33 | CN(C)CC1CCCC/C1=N/O (stereo not given) | 2.55
34 | COC(=O)C1CCCN1C(=O)C(C)=O (stereo not given) | 5.4
35 | O=C(c1ccccc1)c1oc2ccc(Br)cc2c1-c1cnn(-c2ccccc2)c1 | -3.85
36 | CC(=O)O[C@@H]1[C@H]2O[C@H]2[C@H]2O[C@@]2(COC(=O)c2ccccc2)[C@H]1OC(C)=O | 0.75
37 | CN(C)CC1=C(O)c2ccccc2C(=O)C1=O | 31.6
38 | CCC[CH2][Ge]([Cl])([Cl])[CH2]CCC | 40.9
39 | O=C(NC1CC1)C1CC1 | 1.7
40 | C=C1C(=O)O[C@H]2C[C@@H]1C(=O)C/C(C)=C/CC/C(C)=C/CC[C@@]2(C)OCSC | 9.85
